Laboratory results reported in PubChem BioAssay AID817 (Emory University Molecular Libraries Screening Center, 2007).
About 300 (0.21%) of roughly 140,000 compounds were called active. The sample holds actives, similar compounds and a random draw of the others, so the mix is not that of the screen.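 The calls were made as follows: active = z-score above 3 at both the 24 hr and the 30 hr optical density reads; inactive = the rest, inconclusive results apart.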

Assay: growth rescue of sdo1-depleted yeast, primary screen, S. cerevisiae, bone marrow failure model (AID 817);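 also: z-score against mean and SD of all compound wells on the same plate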
Conditions: S. cerevisiae sdo1-depleted JHY4D growth rescue, at 10 µM, stronger effect = higher value, pdr5 snq2 efflux-pump mutant strain
[1] = OD600, measured here: growth rescue at 24 h

SMILES | z-score (OD600 30 h) | z-score [1]
CN(c1ccccc1)S(=O)(=O)c1ccc(Cl)c(C(=O)NCCc2c[nH]c3ccccc23)c1 | 0.35 (inactive) | 0.28
Cc1nc2scc(-c3cccs3)c2c(=O)n1N | 0.14 (inactive) | -0.79
Cc1ccc(S(=O)(=O)N2CCC(C(=O)N[C@@H](C)C(=O)NCc3ccco3)CC2)cc1 | 1.22 (inactive) | 0.16
CCC(=O)Nc1nc(OC)cc(OC)n1 | 0.5 (inactive) | -0.32
COc1ccc(-c2noc(-c3cccc(OC)c3OC)n2)cc1OC | 0.11 (inactive) | 0.39
C=CCNC(=O)c1ccccc1NC(=O)c1ccc(Cl)c(S(=O)(=O)Nc2cccc(C)c2C)c1 | -0.47 (inactive) | 0.23
O=C(Cc1ccc(-c2ccccc2)cc1)NC(c1ccccc1)c1ccccc1 | -0.71 (inactive) | -0.45
FC(F)(F)c1cccc(N/N=C/c2ccccc2)c1 | -1.78 (inactive) | -1.53
CC(=O)Nc1ccc(SCC(=O)Nc2ccccc2Oc2ccccc2)cc1 | -0.06 (inactive) | -0.09
C=CCN1C(=O)C(Cc2ccc(OCC)cc2)SC1=Nc1ccc(C(=O)O)cc1 (configuration not stated) | -0.13 (inactive) | -0.75
COc1ccc(-c2nnco2)cc1OC | 12.4 (active) | 7.83
COc1cccc(NC(=O)C(Sc2nc3ccccc3c(=O)n2CC(C)C)c2ccccc2)c1 (configuration not stated) | -1.02 (inactive) | -0.31
CCc1cccc(CC)c1NC(=S)NCc1ccc2[nH]c(C)cc2c1 | -0.04 (inactive) | 0.97
c1ccc(C2CNCc3c2ccc2ccccc32)cc1 (configuration not stated) | -0.88 (inactive) | -1.37
Cc1ccc(Nc2cc(C)nc3c(C)ccc([N+](=O)[O-])c23)cc1 | -2.1 (inactive) | -1.28
CCOc1ccc(NC(=S)N2CCC(N(C)CC3CCCO3)CC2)cc1 (configuration not stated) | 0.68 (inactive) | 1.31
CCOc1cccc(OCCCOc2cccc3cccnc23)c1 | -1.11 (inactive) | -0.59
O=C(CCN1C(=O)c2ccccc2C1=O)C1=NN[C@@H]2C(=O)N(c3ccc(F)cc3)C(=O)[C@H]12 | 0.12 (inactive) | -0.42
COC(=O)c1c(NC(=O)CN2C(=O)NC(CCc3ccccc3)C2=O)sc2c1CCCCC2 (configuration not stated) | 0.43 (inactive) | 0.79

SMILES | z-score (OD600 30 h) | z-score [1]
CS(=O)(=O)Nc1ccc(C(=O)N2CCCC2)cc1 | 8.85 (active) | 8.64
CC(NC(=O)COC(=O)C1CCN(S(=O)(=O)c2ccccc2C(F)(F)F)CC1)c1ccccc1 (configuration not stated) | 1.2 (inactive) | 1.46
Cc1ccc(S(=O)(=O)C2C(=O)NC3(C)CC2c2ccccc2O3)cc1 (configuration not stated) | 0.78 (inactive) | 0.14
CC(C)(C)CC(C)(C)NCC(O)COCCOc1ccc(Br)cc1 (configuration not stated) | -1.47 (inactive) | -1.24
Cc1ccc(-c2nnc(SCC(=O)N/N=C/c3cccs3)n2-c2ccc(C)cc2)cc1 | 0.44 (inactive) | 0.52
CCn1c(/C=N/NC(=O)c2ccc(OC)cc2)nc2ccccc21 | -1.61 (inactive) | -0.95
CCc1ccccc1NC(=O)CN(C)C(=O)COc1ccc(C)nc1[N+](=O)[O-] | -0.39 (inactive) | -0.24
Cc1[nH]c2ccccc2c1C(=O)COC(=O)C(C)C | 0.17 (inactive) | -0.5
O=C(NC(=S)Nc1ccc2oc(=O)ccc2c1)c1ccc(-c2cccc(Cl)c2Cl)o1 | -0.64 (inactive) | 0.44
O=C(NNC1=NCCC1)c1cccc(S(=O)(=O)N2CCCCC2)c1 | 1.39 (inactive) | 1.17
CCOC(=O)CNC(=O)/C=C/c1c(Cl)cccc1Cl | -0.54 (inactive) | -0.72
O=C(Nc1ccc(CSc2ccccc2)cc1)c1ccc(CN2CCOCC2)cc1 | -1.65 (inactive) | -1.3
COc1ccc(NC(=O)CC2C(=O)OCC3CCCCN32)cc1Cl (configuration not stated) | 0.14 (inactive) | -0.04
NC(=S)N/N=C/c1coc2cc(Cl)ccc2c1=O | -1.25 (inactive) | -1.16
O=C(CSc1nnc(-c2ccncc2)o1)NCc1ccc(Cl)cc1 | 0.26 (inactive) | -0.05
CN1CCN(C(=O)/C(=C\c2cccs2)NC(=O)c2cccs2)CC1 | 0.48 (inactive) | 0.2
O=C(NN1C(=O)C2C3C=CC(O3)C2C1=O)c1ccncc1 (configuration not stated) | 0.24 (inactive) | -0.88
Cc1cc(C)cc(NC(=S)NCc2ccc(F)cc2)c1 | -0.44 (inactive) | -0.91
CCN(CC)S(=O)(=O)c1cc([N+](=O)[O-])ccc1N=Nc1c(O)n(C)c2ccccc12 | -0.62 (inactive) | 0.64

SMILES | z-score (OD600 30 h) | z-score [1]
CCCNC(=O)NC(=O)COC(=O)CC(NC(N)=O)c1ccc(Cl)cc1 (configuration not stated) | 1.01 (inactive) | 0.32
Cc1cccc(Nc2nc3c(S(=O)(=O)c4ccccc4)nnn3c3ccccc23)c1C | 2.09 (inactive) | 3.12
COc1ccc(C)cc1Nc1nc(-c2c(C)[nH]c3ccccc23)cs1 | -0.39 (inactive) | -0.09
Cc1[nH]c2ccccc2c1C(=O)CSCC(=O)O | 10.5 (active) | 8.73
COc1ccc(/C=C/C(=O)OCC(=O)NCc2cccs2)cc1OC | 1.04 (inactive) | 0.67
CC1CCCC(NC(=O)COC(=O)[C@@H]2CC(O)CN2S(=O)(=O)c2ccc3c(c2)OCCO3)C1C (some centres not stated) | 1.03 (inactive) | 1.42
Cc1ccc(C)c(NC(=O)CCC(=O)NNC(=O)c2cccs2)c1 | 0.52 (inactive) | -0.15
CC(C)CCNC(=O)c1cccnc1Sc1ccccc1 | 0.7 (inactive) | 0.32
CN(C)C(CNC(=O)c1ccc(S(=O)(=O)NCc2ccco2)cc1)c1ccccc1 (configuration not stated) | 0.96 (inactive) | 0.68
COc1cccc(-c2nnc(NC(=O)c3ccc(S(=O)(=O)N(CC(C)C)CC(C)C)cc3)o2)c1 | 5.73 (active) | 8.93
COc1ccc(-c2csc(NC(=O)COC(=O)c3ccc(Br)o3)n2)cc1 | 1.63 (inactive) | 1.52
c1cncc(-c2nnc3n2C2(CCCCC2)Cc2ccccc2-3)c1 | -0.05 (inactive) | -0.69
Cc1ccc(C(=O)CNc2ccc(F)cc2)cc1 | 0.78 (inactive) | -0.09
COc1ccccc1N1CCN(C(=O)C(=O)N/N=C/c2ccccc2F)CC1 | 1.25 (inactive) | 0.28
Cc1ccccc1NC(=S)N(CCCN1CCOCC1)Cc1cccs1 | 0.26 (inactive) | 0.42
Cc1c(C(=O)NCCCc2ccccc2)cccc1[N+](=O)[O-] | -0.72 (inactive) | -1.83
CCOC(=O)c1c(NC(=S)Nc2ccccc2C)sc2c1CCC2 | -0.66 (inactive) | 0.75
CCn1c(SCC(=O)N/N=C/C=C/c2ccccc2[N+](=O)[O-])nnc1-c1ccccc1 | 0.43 (inactive) | -0.06
